Laboratory results from PubChem BioAssay (Tox21).
Values joined by “and” are separate entries in the source; they are usually repeats but may differ in a detail not shown here. Equal values may be shown once. Results filed as inconclusive are left out. Active and inactive are the calls of the source. Calls come from the whole dose curve; as a rule, active = well fitted curve in the direction sought with a large enough effect in the repeat runs; inconclusive = weak or mixed curves; inactive = no such curve, though single readings can be large; an effect the other way counts as inactive or inconclusive.

Assay: qHTS RealTime-Glo MT Cell Viability Assay in HepG2 cells - 16 hour (AID 1224885)
Conditions: RealTime-Glo luminescence; series mostly up to 76.8 µM; activity change, negative = cytotoxic: at the top concentration
In short: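 Real-time, nonlytic viability: 600 HepG2 cells/well mixed with NanoLuc enzyme plus prosubstrate; 5 h settle, compound (DMSO) added by pintool; luminescence monitored over 40 h at 37 C.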
% is set by controls: 0 for no effect and ±100 for the full control effect; potency is the fitted concentration of half-maximal effect.
Note: nearly all actives have a fitted effect of over 50% in size.

For O=[N+]([O-])c1cc(C(F)(F)F)c(Cl)c([N+](=O)[O-])c1Nc1ncc(C(F)(F)F)cc1Cl, which Potency is on record?
Its Potency is 24.5 µM (active).

Which “activity change, negative = cytotoxic” value does the source give for CC#C[C@]1(O)CC[C@H]2[C@@H]3C[C@H](C)C4=CC(=O)CC[C@]4(C)[C@H]3CC[C@@]21C here?
Its value is -16.2% [at 35.3 µM] (inactive).

With O=P(Cl)(Cl)Cl as the molecule, how does the “activity change, negative = cytotoxic” value read?
The value was -0.966% (inactive).

With O=Cc1ccccc1 as the molecule, how does the “activity change, negative = cytotoxic” value read?
Its value is 3.26% (inactive).

With COc1nc(C)nc(NC(=O)NS(=O)(=O)c2ccccc2Cl)n1 as the molecule, how does the “activity change, negative = cytotoxic” value read?
Its value is -0.369% (inactive).

For CCC[CH2][Sn]([CH2]CCC)([CH2]CCC)[O][Sn]([CH2]CCC)([CH2]CCC)[CH2]CCC, which Potency is on record?
The Potency was 0.676 µM (active).

For C#CCO, which “activity change, negative = cytotoxic” value is on record?
The value was 0.435% (inactive).

With ClCBr as the molecule, how does the “activity change, negative = cytotoxic” value read?
The value was 1.04% (inactive).

With CCCCCON=O as the molecule, how does the “activity change, negative = cytotoxic” value read?
Its value is -0.436% (inactive).

For OCC(Br)CBr (configuration not stated), which “activity change, negative = cytotoxic” value is on record?
The value was 0.929% (inactive).

For CCCN, which “activity change, negative = cytotoxic” value is on record?
The value was -0.655% (inactive).

Which Potency does the source give for O=S1OCC2C(CO1)C1(Cl)C(Cl)=C(Cl)C2(Cl)C1(Cl)Cl (configuration not stated) here?
Its Potency is 48.9 µM (active).

Which “activity change, negative = cytotoxic” value does the source give for CSSC here?
Its value is -3.4% (inactive).

Which “activity change, negative = cytotoxic” value does the source give for CC(C)(C)c1ccc(OP(=O)(Oc2ccccc2)Oc2ccccc2)cc1 here?
Its value is -7.24% (inactive).

With C=CCBr as the molecule, how does the “activity change, negative = cytotoxic” value read?
The value was 0.777% (inactive).

For CC(C)=CCN1CC[C@@]2(C)c3cc(O)ccc3C[C@@H]1[C@@H]2C, which “activity change, negative = cytotoxic” value is on record?
Its value is -9.73% (inactive).

For ClC(Cl)C(Cl)(Cl)Cl, which “activity change, negative = cytotoxic” value is on record?
Its value is 2.07% (inactive).

For Clc1c(Cl)c(Cl)c(Cl)c(Cl)c1Cl, which activity change, negative = cytotoxic is on record?
Its activity change, negative = cytotoxic is -0.903% [at 6.97 µM] (inactive).

Which “activity change, negative = cytotoxic” value does the source give for CCNS(=O)(=O)C(F)(F)C(F)(F)C(F)(F)C(F)(F)C(F)(F)C(F)(F)C(F)(F)C(F)(F)F here?
The value was 1.1% (inactive).

With CSC1=N[C@@](C)(c2ccccc2)C(=O)N1Nc1ccccc1 as the molecule, how does the “activity change, negative = cytotoxic” value read?
Its value is -3.13% (inactive).

For CCn1cc[n+](C)c1 (tested in a mixture with another compound), which “activity change, negative = cytotoxic” value is on record?
The value was 1.9% (inactive).

With c1ccc2c(c1)cc1ccc3cccc4ccc2c1c34 as the molecule, how does the “activity change, negative = cytotoxic” value read?
The value was -13% (inactive).

Assay: qHTS RealTime-Glo MT Cell Viability Assay in HEK293 cells - 24 hour (AID 1224886); for activity change, negative = cytotoxicity: top concentration of the series differs between compounds
Conditions: RealTime-Glo luminescence; series mostly up to 76.8 µM; activity change, negative = cytotoxicity: at the top concentration
In short: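 Cells + reagent dispensed (600 cells/well, HEK293) → 5 h at 37 C/5% CO2 → 23 nL compound in DMSO pinned → 40 h at 37 C → luminescence read at 0, 8, 16, 24, 32, 40 h.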

Which Potency does the source give for O=[N+]([O-])c1cc(C(F)(F)F)c(Cl)c([N+](=O)[O-])c1Nc1ncc(C(F)(F)F)cc1Cl here?
The Potency was 1.74 µM (active).

Which “activity change, negative = cytotoxicity” value does the source give for CNC(=O)O/N=C(\C)C(C)S(C)(=O)=O (configuration not stated) here?
The value was -0.172% [at 725 µM] (inactive).

Which “activity change, negative = cytotoxicity” value does the source give for O=P(Cl)(Cl)Cl here?
Its value is 0.49% (inactive).

Which “activity change, negative = cytotoxicity” value does the source give for O=Cc1ccccc1 here?
Its value is 18% (inactive).

For COc1nc(C)nc(NC(=O)NS(=O)(=O)c2ccccc2Cl)n1, which “activity change, negative = cytotoxicity” value is on record?
Its value is 4.75% (inactive).

Which “activity change, negative = cytotoxicity” value does the source give for c1ccc(N=NNc2ccccc2)cc1 here?
The value was -16.2% (inactive).

Which Potency does the source give for CCC[CH2][Sn]([CH2]CCC)([CH2]CCC)[O][Sn]([CH2]CCC)([CH2]CCC)[CH2]CCC here?
Its Potency is 0.191 µM (active).

With C#CCO as the molecule, how does the “activity change, negative = cytotoxicity” value read?
The value was 4.88% (inactive).

For ClCBr, which “activity change, negative = cytotoxicity” value is on record?
Its value is 4.91% (inactive).

Which “activity change, negative = cytotoxicity” value does the source give for COP(=S)(OC)Oc1nc(Cl)c(Cl)cc1Cl here?
The value was -5.7% (inactive).

Which Potency does the source give for CC(=O)[O][Sn]([c]1ccccc1)([c]1ccccc1)[c]1ccccc1 here?
Its Potency is 0.0436 µM (active).

For CCCCCON=O, which “activity change, negative = cytotoxicity” value is on record?
Its value is -6.06% (inactive).

With OCC(Br)CBr (configuration not stated) as the molecule, how does the “activity change, negative = cytotoxicity” value read?
The value was -13.6% (inactive).

With [O]=[Cr](=[O])([OH])[O][Cr](=[O])(=[O])[OH] as the molecule, how does the Potency read?
The Potency was 12.4 µM (active) and 6.9 µM (active).

Which Potency does the source give for N#CC(C#N)=NNc1cccc(Cl)c1 here?
The Potency was 5.49 µM (active).

With CO/N=C(/C1=NOCCO1)c1ccccc1Oc1ncnc(Oc2ccccc2Cl)c1F as the molecule, how does the “activity change, negative = cytotoxicity” value read?
Its value is -24% (inactive).

With CC(C)C(Nc1ccc(C(F)(F)F)cc1Cl)C(=O)OC(C#N)c1cccc(Oc2ccccc2)c1 (configuration not stated) as the molecule, how does the “activity change, negative = cytotoxicity” value read?
Its value is -24.6% (inactive).

For [Cl-].[Cl-].[Sn+2], which “activity change, negative = cytotoxicity” value is on record?
The value was 19.8% (inactive).

Which “activity change, negative = cytotoxicity” value does the source give for COP(=O)(OC)O/C(=C\Cl)c1cc(Cl)c(Cl)cc1Cl here?
The value was -14.7% (inactive).

Which “activity change, negative = cytotoxicity” value does the source give for CCCN here?
The value was -1.03% (inactive).

With O=S1OCC2C(CO1)C1(Cl)C(Cl)=C(Cl)C2(Cl)C1(Cl)Cl (configuration not stated) as the molecule, how does the Potency read?
Its Potency is 21.9 µM (active) and 38.9 µM (active).

Which “activity change, negative = cytotoxicity” value does the source give for C=CCBr here?
The value was 1.46% (inactive).

Which Potency does the source give for O=C1C(Cl)=C(Cl)C(=O)C(Cl)=C1Cl here?
Its Potency is 24.5 µM (active) and 21.9 µM (active).

For ClC(Cl)C(Cl)(Cl)Cl, which “activity change, negative = cytotoxicity” value is on record?
The value was 0.594% (inactive).

Which activity change, negative = cytotoxicity does the source give for Clc1c(Cl)c(Cl)c(Cl)c(Cl)c1Cl here?
Its activity change, negative = cytotoxicity is 2.9% [at 6.97 µM] (inactive).

With CCNS(=O)(=O)C(F)(F)C(F)(F)C(F)(F)C(F)(F)C(F)(F)C(F)(F)C(F)(F)C(F)(F)F as the molecule, how does the “activity change, negative = cytotoxicity” value read?
Its value is 18.9% (inactive).

Which “activity change, negative = cytotoxicity” value does the source give for CC(C)N(C(=O)SC/C(Cl)=C/Cl)C(C)C here?
The value was -24.3% (inactive).

With CSC1=N[C@@](C)(c2ccccc2)C(=O)N1Nc1ccccc1 as the molecule, how does the “activity change, negative = cytotoxicity” value read?
The value was 1.55% (inactive).

For CCn1cc[n+](C)c1 (tested in a mixture with another compound), which “activity change, negative = cytotoxicity” value is on record?
Its value is -1.71% (inactive).

Assay: qHTS RealTime-Glo MT Cell Viability Assay in HEK293 cells - 8 hour (AID 1224887); for activity change, negative = cytotoxicity: top concentration of the series differs between compounds
Conditions: RealTime-Glo luminescence; series mostly up to 76.8 µM; activity change, negative = cytotoxicity: at the top concentration
In short: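 Tox21 screen in HEK293 using RealTime-Glo MT chemistry, with cells and reagent co-dispensed. Luminescence proportional to viable cell number was captured at intervals during 40 h compound exposure at 37 C.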

With O=[N+]([O-])c1cc(C(F)(F)F)c(Cl)c([N+](=O)[O-])c1Nc1ncc(C(F)(F)F)cc1Cl as the molecule, how does the Potency read?
Its Potency is 5.49 µM (active).

With CC#C[C@]1(O)CC[C@H]2[C@@H]3C[C@H](C)C4=CC(=O)CC[C@]4(C)[C@H]3CC[C@@]21C as the molecule, how does the “activity change, negative = cytotoxicity” value read?
The value was -17% [at 35.3 µM] (inactive).

Which “activity change, negative = cytotoxicity” value does the source give for CNC(=O)O/N=C(\C)C(C)S(C)(=O)=O (configuration not stated) here?
Its value is 7.45% [at 725 µM] (inactive).

With O=P(Cl)(Cl)Cl as the molecule, how does the “activity change, negative = cytotoxicity” value read?
Its value is 4.09% (inactive).

Which “activity change, negative = cytotoxicity” value does the source give for O=Cc1ccccc1 here?
The value was 0.691% (inactive).

With COc1nc(C)nc(NC(=O)NS(=O)(=O)c2ccccc2Cl)n1 as the molecule, how does the “activity change, negative = cytotoxicity” value read?
Its value is 2.49% (inactive).

Which Potency does the source give for c1ccc(N=NNc2ccccc2)cc1 here?
Its Potency is 50.7 µM (active).

With CCC[CH2][Sn]([CH2]CCC)([CH2]CCC)[O][Sn]([CH2]CCC)([CH2]CCC)[CH2]CCC as the molecule, how does the Potency read?
The Potency was 0.269 µM (active).

Which “activity change, negative = cytotoxicity” value does the source give for C#CCO here?
The value was 4.75% (inactive).

Which “activity change, negative = cytotoxicity” value does the source give for OCC(Br)CBr (configuration not stated) here?
Its value is -2.35% (inactive).

With CO/N=C(/C1=NOCCO1)c1ccccc1Oc1ncnc(Oc2ccccc2Cl)c1F as the molecule, how does the “activity change, negative = cytotoxicity” value read?
The value was 9.14% (inactive).

With [Cl-].[Cl-].[Sn+2] as the molecule, how does the “activity change, negative = cytotoxicity” value read?
Its value is -0.271% (inactive).

With COP(=O)(OC)O/C(=C\Cl)c1cc(Cl)c(Cl)cc1Cl as the molecule, how does the “activity change, negative = cytotoxicity” value read?
The value was -13.9% (inactive).

With CCCN as the molecule, how does the “activity change, negative = cytotoxicity” value read?
The value was -0.699% (inactive).

Which “activity change, negative = cytotoxicity” value does the source give for CSSC here?
The value was -7.39% (inactive).

For CC(C)=CCN1CC[C@@]2(C)c3cc(O)ccc3C[C@@H]1[C@@H]2C, which “activity change, negative = cytotoxicity” value is on record?
The value was -20.7% (inactive).

With CC[C@]1(O)CC[C@H]2[C@@H]3CCC4=CCCC[C@@H]4[C@H]3CC[C@@]21C as the molecule, how does the “activity change, negative = cytotoxicity” value read?
Its value is -20.6% [at 35.3 µM] (inactive).

With O=C1C(Cl)=C(Cl)C(=O)C(Cl)=C1Cl as the molecule, how does the Potency read?
Its Potency is 21.8 µM (active).

For CCNS(=O)(=O)C(F)(F)C(F)(F)C(F)(F)C(F)(F)C(F)(F)C(F)(F)C(F)(F)C(F)(F)F, which “activity change, negative = cytotoxicity” value is on record?
The value was 5.73% (inactive).

Which “activity change, negative = cytotoxicity” value does the source give for CSC1=N[C@@](C)(c2ccccc2)C(=O)N1Nc1ccccc1 here?
Its value is 38.1% (inactive).

For CCn1cc[n+](C)c1 (tested in a mixture with another compound), which “activity change, negative = cytotoxicity” value is on record?
The value was 13.4% (inactive).
